Screens from PubChem BioAssay.
Compounds with a hit are over-represented: about 4.8% of the library has one in this group of screens.
MPTP block = blocks calcium-induced mitochondrial swelling. inhibition, % at 10 µM. isolated mouse mitochondria, Ca2+ swelling absorbance, 30 min. hit rate 1.4% among 360,000;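 active means inhibition of 50% or more, scaled per plate between neutral and stimulator controls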
Mdm2-MdmX inh = inhibitors of human Mdm2/MdmX interaction. SaOS-2 split-luciferase Mdm2/MdmX complementation, luminescence. hit rate 3% among 330,000. O15151+Q00987. inhibition, % at 8 µM;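 active means inhibition of at least 50% at 8 µM in the primary screen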
Target sequence (O15151 whole entry, looked up): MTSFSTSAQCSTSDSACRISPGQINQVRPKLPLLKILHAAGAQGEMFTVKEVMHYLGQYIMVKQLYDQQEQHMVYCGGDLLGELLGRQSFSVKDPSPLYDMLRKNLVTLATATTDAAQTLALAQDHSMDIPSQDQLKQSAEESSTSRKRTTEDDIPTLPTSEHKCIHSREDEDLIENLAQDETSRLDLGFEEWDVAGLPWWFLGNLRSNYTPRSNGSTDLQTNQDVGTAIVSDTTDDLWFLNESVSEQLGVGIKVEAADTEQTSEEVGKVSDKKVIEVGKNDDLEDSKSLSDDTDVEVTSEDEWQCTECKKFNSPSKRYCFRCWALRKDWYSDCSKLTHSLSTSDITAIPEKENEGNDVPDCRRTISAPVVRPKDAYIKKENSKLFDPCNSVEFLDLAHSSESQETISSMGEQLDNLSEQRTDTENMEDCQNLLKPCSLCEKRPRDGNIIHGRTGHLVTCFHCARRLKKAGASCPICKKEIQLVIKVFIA
Target sequence (Q00987 whole entry, looked up): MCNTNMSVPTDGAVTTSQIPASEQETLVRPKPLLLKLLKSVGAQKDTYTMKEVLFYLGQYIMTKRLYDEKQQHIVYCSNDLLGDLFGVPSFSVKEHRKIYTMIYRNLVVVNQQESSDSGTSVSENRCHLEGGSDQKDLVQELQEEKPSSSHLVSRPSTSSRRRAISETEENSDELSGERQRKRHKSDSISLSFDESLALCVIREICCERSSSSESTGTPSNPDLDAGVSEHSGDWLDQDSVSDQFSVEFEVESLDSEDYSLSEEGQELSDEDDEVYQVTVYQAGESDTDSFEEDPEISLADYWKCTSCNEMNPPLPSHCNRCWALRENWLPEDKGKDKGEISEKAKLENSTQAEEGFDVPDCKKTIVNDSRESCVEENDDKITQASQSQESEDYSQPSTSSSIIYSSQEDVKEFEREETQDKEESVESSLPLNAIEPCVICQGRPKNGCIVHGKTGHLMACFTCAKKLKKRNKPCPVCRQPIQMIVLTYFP
Beta cell apopt = blocks beta cell apoptosis; protection from apoptosis, % (concentration not given with the values); hit rate 0.8% among 300,000; INS-1E cytokine-induced death, ATP luminescence, 48 h; percent of positive-control rescue, neutral wells zero;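 active means Every replicate reaches about 75%, or at least half do and their mean reaches it too, limit read from the data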;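 further: higher means more ATP so stronger rescue from cytokine killing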
CSC inhib = blocks cancer stem cells; cancer stem cell-like cells viability, luminescence; inhibition, % at 7.5 µM; hit rate 1.1% among 300,000; in the data active means inhibition above about 75%; tested in HMLE shEcad cells
Calb FLC = affects C. albicans growth with fluconazole; growth inhibition, % (test concentration not listed); hit rate 0.57% among 300,000; C. albicans CaCi-2 (fluconazole-resistant clinical isolate) + fluconazole, Alamar Blue growth, 48 h; AID 1979;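 active means growth inhibition above about 58% in most replicates, limit read from the data, passing the limit was not always enough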;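 further: all wells also contain fluconazole at 8 µg/ml as a sub-toxic cotreatment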
Mdm2-MdmX conf = human Mdm2/MdmX binding inhibition, confirmed. luminescent assay. shares compounds with Mdm2-MdmX inh. inhibition, % at 8 µM. hit rate 55% among 10,000; in the data active means inhibition above about 40%
Full FLuc ctr = counter-screen for Mdm2/MdmX inhibitors: full-length luciferase; hit rate 77% among 6,200; inhibition, % at 8 µM; SaOS-2 full-length luciferase counterscreen, luminescence; shares compounds with Mdm2-MdmX inh;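 active means mean inhibition at 8 µM reaching about 37%, which flags the compound as non-specific, limit read from the data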;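 further: p53-null SaOS-2 cells with luciferase driven by a doxycycline-inducible promoter; compound on cells about two nights before reading with doxycycline added after day one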
A number is an active result; . = inactive; ? = inconclusive; / = not tested or not shown.

SMILES | MPTP block | Mdm2-MdmX inh | Beta cell apopt | CSC inhib | Calb FLC | Mdm2-MdmX conf | Full FLuc ctr
Cc1cccc(C)c1OCC(=O)N/N=C/c1ccc2c(c1)OCO2 | . | 50 | . | . | . | 59 | 56
Cc1ccc(N=Nc2c(N)[nH]n3c(=O)cc(-c4ccccc4)nc23)cc1 | . | . | . | / | . | / | /
Cn1cc(C(=O)N/N=C/c2cccs2)c2ccccc21 | . | . | . | . | . | / | /
CCCn1c(=N)c(C(=O)NCc2ccc3c(c2)OCO3)cc2c(=O)n3cccc(C)c3nc21 | . | 70 | . | . | . | . | /
CCCCn1c(CCl)nc2cc(S(=O)(=O)N3CCOCC3)ccc21 | . | 88 | . | . | / | 53 | .
COc1ccc2c(c1)CC/C2=N\OC(=O)c1cccc(C)c1 | . | 96.6 | . | . | . | 54.6 | .
O=C(OC1CCOC1=O)C1CCN(S(=O)(=O)c2ccc(Cl)c(C(F)(F)F)c2)CC1 (configuration not stated) | . | . | . | . | . | / | /
O=C(NNC1=C(C(=O)C(F)(F)F)CCC1)c1ccccc1O | . | . | . | / | ? | . | /
CN(C)c1ccc(C(C(=O)NC2CCCCC2)N(Cc2ccco2)C(=O)c2snc(C(N)=O)c2N)cc1 (configuration not stated) | . | 51 | . | . | . | . | 92
COC(=O)C[C@H]1CC[C@H](NS(=O)(=O)c2cn(C)cn2)[C@@H](CO)O1 | . | / | / | / | / | / | /
Cc1ccccc1NC(=O)Cc1nc(COC(=O)c2ccc(S(C)(=O)=O)c([N+](=O)[O-])c2)cs1 | . | 97 | / | / | / | 94 | 57
COc1cccc(C(=O)c2sc(NC(C)C)nc2N)c1 | . | 75.6 | . | / | . | 43.8 | 111.4
CCCCNC(=O)c1cc2c(-c3ccc(Cl)cc3)nn(C)c2s1 | . | . | . | . | . | / | /
O=C(NCc1ccccc1)OC1CC2CC1[C@H]1CCCCN1C2=O (some centres not stated) | . | / | / | / | / | / | /
CCN1CCN(c2cc(C)c3cc(NC(=S)N4CCN(c5ccc(F)cc5)CC4)ccc3n2)CC1 | . | 96 | . | ? | . | 45 | 52
Nc1ccc(-c2cc3ccccc3oc2=O)cc1 | . | 52.4 | / | . | . | . | 45.3
CCOc1ccc(N=Nc2ccc(O)c3ncccc23)cc1 | . | 68 | . | 103 | 83 | 81 | .
COc1ccc(S(=O)(=O)Nc2cc3c(C(C)=O)c(C)oc3c3ccccc23)cc1 | . | 67 | / | . | . | 70 | 80
COCCn1c(-c2ccc(-c3ccccc3Cl)o2)nc2c1c(=O)[nH]c(=O)n2CC(C)C | . | 59 | . | . | . | . | /
COc1ccc(/C(C)=N/NC(=O)c2nnn(-c3nonc3N)c2-c2cccs2)cc1 | . | 59.5 | . | . | . | . | /
O=C1c2cccc3c([N+](=O)[O-])ccc(c23)C(=O)N1c1ccccn1 | . | 96.3 | / | 105.0 | . | 62.8 | .
CCN1CCN(Cc2ccc(NC(=O)c3ccc(C)c(NC(=O)C4=NN(c5ccccc5)C(=O)C4)c3)cc2C(F)(F)F)CC1 | . | . | . | . | . | / | /
CCSc1ncc(Cl)c(C(=O)Nc2sc3c(c2C(=O)NCc2cccnc2)CCCC3)n1 | . | 60 | / | / | . | . | /
COc1cccc(O)c1CN1CCC(C(=O)Nc2ccc(-c3cccc(C)c3)cc2)CC1 | . | 80.9 | / | 101.1 | . | 40.5 | 90.4
Cc1cn([C@H]2C[C@H](O)[C@@H](/C=C/C(=O)NCCC(c3ccccc3)c3ccccc3)O2)c(=O)[nH]c1=O | . | / | / | / | / | / | /
SMILES | MPTP block | Mdm2-MdmX inh | Beta cell apopt | CSC inhib | Calb FLC | Mdm2-MdmX conf | Full FLuc ctr
O=C1c2ccccc2S(=O)(=O)N1Cc1nnc(-c2ccccc2Br)o1 | . | / | / | / | . | / | /
Cc1ccc(C(=O)c2cc([N+](=O)[O-])ccc2N2CCCCC2)cc1 | . | 53 | . | . | . | 65 | 96
CCc1cc(C(=O)N2CCCc3ccccc32)sc1C | . | . | . | . | . | / | /
NS(=O)(=O)c1ccc(CNc2ncnc3sccc23)cc1 | . | . | . | . | . | / | /
C=CCC[C@@H](Cc1ccc(F)cc1)C(=O)OC[C@@H](Cc1c[nH]c2ccccc12)NC(=O)[C@H](CC=C)CC(=O)N[C@H](CO)Cc1ccccc1 | . | 76 | . | / | / | . | /
COc1ccc2c(c1)CCC/C2=N/OC(=O)c1ccccc1OC | . | . | . | . | . | / | /
C=CCC[C@H](Cc1ccc(F)cc1)C(=O)OC[C@@H](Cc1c[nH]c2ccccc12)NC(=O)[C@@H](CC=C)CC(=O)N[C@@H](CO)Cc1ccccc1 | . | . | . | . | / | / | /
CCOc1cc(/C=C2\CCC/C(=C\c3cc(Cl)c(O)c(OCC)c3)C2=O)cc(Cl)c1O | . | 100 | 75 | . | . | 94 | .
O=S(=O)(c1ccc(F)cc1)c1snnc1-c1ccccc1 | . | / | . | . | . | / | /
